Measurements published in paper PMC7862700, “An all-to-all approach to the identification of sequence-specific readers for epigenetic DNA modifications on cytosine”.

Experiments:
Experiment in all cases: DAPPL (digital affinity profiling via proximity ligation, sequencing); 10 mM Tris-HCl pH 7.5, 50 mM NaCl, 1 mM DTT, 4% glycerol, room temperature, 30 min; GST-TFs on glutathione beads, 16-mer random dsDNA library, 0.1% formaldehyde crosslink after washing; high values mean tight binding
FEV = target: T1, FEV (Homo sapiens, UniProt Q99581 1-238); settings: protein: recombinant; tags: N-terminal GST; dsDNA, one strand shown
T1 sequence: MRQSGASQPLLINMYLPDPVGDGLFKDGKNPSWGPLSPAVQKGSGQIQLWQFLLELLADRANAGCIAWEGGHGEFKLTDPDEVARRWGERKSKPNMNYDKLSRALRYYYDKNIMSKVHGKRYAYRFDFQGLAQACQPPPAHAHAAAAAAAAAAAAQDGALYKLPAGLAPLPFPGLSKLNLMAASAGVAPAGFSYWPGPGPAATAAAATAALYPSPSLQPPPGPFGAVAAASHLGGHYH
Method in brief: (§1)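 Binding signal is each hexamer's read frequency for a factor divided by its frequency in the tag-only sample. The factors were GST-fused human transcription factors from yeast, captured on glutathione beads, DNA-barcoded and pooled with that sample. Pools were incubated with 200 nmole of a random double-stranded 16-mer DNA library in Tris/NaCl/DTT/glycerol buffer at room temperature for 30 min, then washed, crosslinked with 0.1% formaldehyde, proximity-ligated with BsaI/T4 ligase (1 h, 37 °C), PCR-amplified and sequenced on an Illumina NextSeq500.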

ETV5 = ETV5 (Homo sapiens, UniProt P41161 1-510); settings: protein: recombinant; tags: N-terminal GST; dsDNA, one strand shown
Method in brief: as §1

HSF1 = HSF1 (Homo sapiens, UniProt Q00613 1-529); settings: protein: recombinant; tags: N-terminal GST; chain copies: 3; dsDNA, one strand shown
Method in brief: as §1

ELF4 = ELF4 (Homo sapiens, UniProt Q99607 1-663); settings: protein: recombinant; tags: N-terminal GST; dsDNA, one strand shown
Method in brief: as §1

ELK4 = target: T2, ELK4 (Homo sapiens, UniProt P28324-2 1-405); settings: protein: recombinant; tags: N-terminal GST; dsDNA, one strand shown
T2 sequence: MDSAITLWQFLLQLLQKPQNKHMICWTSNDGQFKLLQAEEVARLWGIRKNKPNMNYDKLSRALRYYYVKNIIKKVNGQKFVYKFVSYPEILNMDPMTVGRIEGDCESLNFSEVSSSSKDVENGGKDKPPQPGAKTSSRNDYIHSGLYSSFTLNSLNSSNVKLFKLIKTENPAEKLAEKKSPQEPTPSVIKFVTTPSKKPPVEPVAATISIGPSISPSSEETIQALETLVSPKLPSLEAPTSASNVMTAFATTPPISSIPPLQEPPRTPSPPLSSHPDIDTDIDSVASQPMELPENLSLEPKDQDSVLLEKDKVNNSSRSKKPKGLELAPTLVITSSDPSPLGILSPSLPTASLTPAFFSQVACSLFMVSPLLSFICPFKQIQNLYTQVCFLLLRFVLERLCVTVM
Method in brief: as §1

ETV2 = target: T3, ETV2 (Homo sapiens, UniProt O00321 1-342); settings: protein: recombinant; tags: N-terminal GST; dsDNA, one strand shown
T3 sequence: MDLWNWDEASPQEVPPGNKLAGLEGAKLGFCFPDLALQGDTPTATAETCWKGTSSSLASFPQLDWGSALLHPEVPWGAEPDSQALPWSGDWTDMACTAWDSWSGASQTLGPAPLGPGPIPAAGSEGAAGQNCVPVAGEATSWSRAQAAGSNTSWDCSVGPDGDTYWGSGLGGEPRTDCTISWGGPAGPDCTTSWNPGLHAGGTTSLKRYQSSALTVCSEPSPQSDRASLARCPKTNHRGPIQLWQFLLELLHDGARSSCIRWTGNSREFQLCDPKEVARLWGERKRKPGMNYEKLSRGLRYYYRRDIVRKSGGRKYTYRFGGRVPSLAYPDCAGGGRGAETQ
Method in brief: as §1

ELF3 = target: T4, ELF3 (Homo sapiens, UniProt P78545 1-371); settings: protein: recombinant; tags: N-terminal GST; dsDNA, one strand shown
T4 sequence: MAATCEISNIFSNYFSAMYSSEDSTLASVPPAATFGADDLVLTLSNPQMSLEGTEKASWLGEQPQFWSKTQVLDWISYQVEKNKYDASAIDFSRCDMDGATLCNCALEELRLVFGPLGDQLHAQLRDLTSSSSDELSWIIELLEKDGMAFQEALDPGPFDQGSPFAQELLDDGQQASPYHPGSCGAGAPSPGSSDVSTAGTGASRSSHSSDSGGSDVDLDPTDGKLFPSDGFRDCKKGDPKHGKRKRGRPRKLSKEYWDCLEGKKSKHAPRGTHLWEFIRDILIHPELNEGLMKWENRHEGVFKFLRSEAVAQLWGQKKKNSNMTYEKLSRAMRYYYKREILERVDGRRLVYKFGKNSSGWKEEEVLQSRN
Method in brief: as §1

CRX = CRX (Homo sapiens, UniProt O43186 1-299); settings: protein: recombinant; tags: N-terminal GST; dsDNA, one strand shown
Method in brief: as §1

ETV1 = ETV1 (Homo sapiens, UniProt P50549 1-477); settings: protein: recombinant; tags: N-terminal GST; dsDNA, one strand shown
Method in brief: as §1

ERF = target: T5, ERF (Homo sapiens, UniProt P50548 1-548); settings: protein: recombinant; tags: N-terminal GST; dsDNA, one strand shown
T5 sequence: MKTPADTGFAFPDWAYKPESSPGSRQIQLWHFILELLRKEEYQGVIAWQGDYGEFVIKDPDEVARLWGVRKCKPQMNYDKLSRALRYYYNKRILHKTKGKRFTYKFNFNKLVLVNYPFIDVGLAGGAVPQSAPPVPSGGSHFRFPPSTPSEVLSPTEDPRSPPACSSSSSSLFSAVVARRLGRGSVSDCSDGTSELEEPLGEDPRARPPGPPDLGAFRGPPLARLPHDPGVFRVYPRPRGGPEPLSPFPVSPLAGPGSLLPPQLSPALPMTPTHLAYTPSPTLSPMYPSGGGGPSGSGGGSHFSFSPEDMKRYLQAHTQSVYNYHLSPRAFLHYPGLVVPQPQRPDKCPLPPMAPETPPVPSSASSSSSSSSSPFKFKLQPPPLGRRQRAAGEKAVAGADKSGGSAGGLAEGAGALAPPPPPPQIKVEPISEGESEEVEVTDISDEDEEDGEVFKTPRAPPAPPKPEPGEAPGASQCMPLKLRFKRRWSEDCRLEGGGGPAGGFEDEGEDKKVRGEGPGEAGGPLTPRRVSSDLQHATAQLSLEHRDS
Method in brief: as §1

ETV3L = target: T6, ETV3L (Homo sapiens, UniProt Q6ZN32 1-361); settings: protein: recombinant; tags: N-terminal GST; dsDNA, one strand shown
T6 sequence: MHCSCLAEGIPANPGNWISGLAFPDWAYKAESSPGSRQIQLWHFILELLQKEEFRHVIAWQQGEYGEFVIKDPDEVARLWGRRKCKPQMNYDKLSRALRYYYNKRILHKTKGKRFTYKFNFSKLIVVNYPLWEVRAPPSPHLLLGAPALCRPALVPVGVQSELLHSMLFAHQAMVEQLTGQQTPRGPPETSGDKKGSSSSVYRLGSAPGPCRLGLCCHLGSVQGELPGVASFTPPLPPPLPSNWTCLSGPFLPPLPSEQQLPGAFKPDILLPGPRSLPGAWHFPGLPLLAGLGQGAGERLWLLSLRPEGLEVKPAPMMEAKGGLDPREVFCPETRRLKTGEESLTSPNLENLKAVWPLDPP
Method in brief: as §1

ETS2 = target: T7, ETS2 (Homo sapiens, UniProt P15036 1-469); settings: protein: recombinant; tags: N-terminal GST; dsDNA, one strand shown
T7 sequence: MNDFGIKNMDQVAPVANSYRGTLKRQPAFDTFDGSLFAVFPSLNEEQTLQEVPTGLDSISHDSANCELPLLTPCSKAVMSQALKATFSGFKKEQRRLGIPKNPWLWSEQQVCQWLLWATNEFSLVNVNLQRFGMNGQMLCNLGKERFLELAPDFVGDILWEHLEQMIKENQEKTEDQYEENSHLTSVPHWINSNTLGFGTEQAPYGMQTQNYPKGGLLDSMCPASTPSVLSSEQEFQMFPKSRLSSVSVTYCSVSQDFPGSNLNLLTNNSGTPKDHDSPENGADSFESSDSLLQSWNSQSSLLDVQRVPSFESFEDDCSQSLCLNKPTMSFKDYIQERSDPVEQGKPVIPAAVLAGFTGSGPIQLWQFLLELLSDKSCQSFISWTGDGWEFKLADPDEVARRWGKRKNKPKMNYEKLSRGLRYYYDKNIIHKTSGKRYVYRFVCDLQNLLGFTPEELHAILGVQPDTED
Method in brief: as §1

SPDEF = target: T8, SPDEF (Homo sapiens, UniProt O95238 1-335); settings: protein: recombinant; tags: N-terminal GST; dsDNA, one strand shown
T8 sequence: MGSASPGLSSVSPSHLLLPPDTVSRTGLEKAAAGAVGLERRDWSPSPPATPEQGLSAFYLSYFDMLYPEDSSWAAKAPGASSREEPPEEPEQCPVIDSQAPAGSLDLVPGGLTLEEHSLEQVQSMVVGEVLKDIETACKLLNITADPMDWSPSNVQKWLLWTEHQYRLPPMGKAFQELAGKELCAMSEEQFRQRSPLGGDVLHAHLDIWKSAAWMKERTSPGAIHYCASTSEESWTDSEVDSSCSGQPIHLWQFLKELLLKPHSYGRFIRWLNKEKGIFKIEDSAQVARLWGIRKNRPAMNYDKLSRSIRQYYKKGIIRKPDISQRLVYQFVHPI
Method in brief: as §1

ETV7 = target: T9, ETV7 (Homo sapiens, UniProt Q9Y603 1-341); settings: protein: recombinant; tags: N-terminal GST; dsDNA, one strand shown
T9 sequence: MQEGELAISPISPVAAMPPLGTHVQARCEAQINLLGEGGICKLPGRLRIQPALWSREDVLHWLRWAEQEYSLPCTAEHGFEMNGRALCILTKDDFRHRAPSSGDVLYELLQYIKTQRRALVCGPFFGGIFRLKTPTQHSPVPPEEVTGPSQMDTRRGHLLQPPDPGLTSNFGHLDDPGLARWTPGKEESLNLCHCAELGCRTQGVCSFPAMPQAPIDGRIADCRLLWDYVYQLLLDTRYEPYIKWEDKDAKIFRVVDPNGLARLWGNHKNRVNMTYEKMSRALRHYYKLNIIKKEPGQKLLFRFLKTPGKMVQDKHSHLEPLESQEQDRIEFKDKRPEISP
Method in brief: as §1

ELF5 = target: T10, ELF5 (Homo sapiens, UniProt Q9UKW6-2 1-255); settings: protein: recombinant; tags: N-terminal GST; dsDNA, one strand shown
T10 sequence: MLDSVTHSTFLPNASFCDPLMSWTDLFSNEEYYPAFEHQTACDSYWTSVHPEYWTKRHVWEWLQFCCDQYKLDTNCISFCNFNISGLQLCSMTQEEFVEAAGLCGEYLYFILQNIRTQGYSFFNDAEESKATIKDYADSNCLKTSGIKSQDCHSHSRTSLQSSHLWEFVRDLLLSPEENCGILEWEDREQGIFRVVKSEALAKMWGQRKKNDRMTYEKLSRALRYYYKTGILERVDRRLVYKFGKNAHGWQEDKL
Method in brief: as §1

ETV3 = target: T11, ETV3 (Homo sapiens, UniProt P41162-2 1-143); settings: protein: recombinant; tags: N-terminal GST; dsDNA, one strand shown
T11 sequence: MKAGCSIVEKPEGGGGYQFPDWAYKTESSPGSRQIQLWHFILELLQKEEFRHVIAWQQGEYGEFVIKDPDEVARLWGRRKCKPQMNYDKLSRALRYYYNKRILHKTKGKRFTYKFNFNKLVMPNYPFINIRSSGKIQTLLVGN
Method in brief: as §1

ETV6 = ETV6 (Homo sapiens, UniProt P41212 1-452); settings: protein: recombinant; tags: N-terminal GST; dsDNA, one strand shown
Method in brief: as §1

ETV6, sequence (P41212 whole entry): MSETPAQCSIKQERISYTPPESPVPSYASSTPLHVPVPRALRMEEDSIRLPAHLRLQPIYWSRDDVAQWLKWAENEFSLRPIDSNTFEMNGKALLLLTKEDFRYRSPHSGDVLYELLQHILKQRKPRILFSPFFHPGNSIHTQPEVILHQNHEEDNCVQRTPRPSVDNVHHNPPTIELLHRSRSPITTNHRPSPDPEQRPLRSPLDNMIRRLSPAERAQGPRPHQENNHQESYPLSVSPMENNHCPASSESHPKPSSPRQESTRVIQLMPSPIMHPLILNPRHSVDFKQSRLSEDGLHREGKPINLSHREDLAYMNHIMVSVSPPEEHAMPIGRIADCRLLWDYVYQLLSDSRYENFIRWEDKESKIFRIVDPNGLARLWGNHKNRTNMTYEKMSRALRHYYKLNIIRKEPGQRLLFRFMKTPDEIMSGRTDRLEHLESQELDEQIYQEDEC
ETV1, sequence (P50549 whole entry): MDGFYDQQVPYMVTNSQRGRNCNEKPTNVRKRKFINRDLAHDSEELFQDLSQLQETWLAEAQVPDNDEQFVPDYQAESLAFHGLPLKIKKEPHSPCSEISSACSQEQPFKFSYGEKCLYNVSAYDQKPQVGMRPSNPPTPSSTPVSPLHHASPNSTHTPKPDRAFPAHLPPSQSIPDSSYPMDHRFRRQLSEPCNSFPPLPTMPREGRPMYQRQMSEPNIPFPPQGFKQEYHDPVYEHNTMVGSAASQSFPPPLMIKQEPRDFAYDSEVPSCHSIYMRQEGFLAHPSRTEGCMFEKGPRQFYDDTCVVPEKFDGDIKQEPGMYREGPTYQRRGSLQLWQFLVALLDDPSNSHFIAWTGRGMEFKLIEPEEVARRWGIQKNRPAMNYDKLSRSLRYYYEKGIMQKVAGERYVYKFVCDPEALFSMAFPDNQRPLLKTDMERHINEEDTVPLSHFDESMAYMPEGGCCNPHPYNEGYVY
ELF4, sequence (Q99607 whole entry): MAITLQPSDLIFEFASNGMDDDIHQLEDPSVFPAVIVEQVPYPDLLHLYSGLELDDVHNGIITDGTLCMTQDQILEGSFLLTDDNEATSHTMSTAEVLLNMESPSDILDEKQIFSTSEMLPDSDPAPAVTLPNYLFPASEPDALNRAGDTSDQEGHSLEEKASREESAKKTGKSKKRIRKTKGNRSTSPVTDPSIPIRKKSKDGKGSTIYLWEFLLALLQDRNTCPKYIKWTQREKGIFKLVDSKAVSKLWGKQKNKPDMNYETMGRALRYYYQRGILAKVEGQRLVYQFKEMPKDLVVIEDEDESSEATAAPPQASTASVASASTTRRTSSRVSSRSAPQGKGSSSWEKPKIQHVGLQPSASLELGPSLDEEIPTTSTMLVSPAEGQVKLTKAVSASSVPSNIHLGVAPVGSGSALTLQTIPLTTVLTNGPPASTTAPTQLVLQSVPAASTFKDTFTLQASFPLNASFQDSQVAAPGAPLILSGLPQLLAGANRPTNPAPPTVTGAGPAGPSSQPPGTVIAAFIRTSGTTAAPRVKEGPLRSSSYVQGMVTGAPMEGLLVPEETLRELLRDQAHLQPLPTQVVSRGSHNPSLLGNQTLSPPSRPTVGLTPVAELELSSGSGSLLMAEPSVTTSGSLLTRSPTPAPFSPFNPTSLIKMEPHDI
CRX, sequence (O43186 whole entry): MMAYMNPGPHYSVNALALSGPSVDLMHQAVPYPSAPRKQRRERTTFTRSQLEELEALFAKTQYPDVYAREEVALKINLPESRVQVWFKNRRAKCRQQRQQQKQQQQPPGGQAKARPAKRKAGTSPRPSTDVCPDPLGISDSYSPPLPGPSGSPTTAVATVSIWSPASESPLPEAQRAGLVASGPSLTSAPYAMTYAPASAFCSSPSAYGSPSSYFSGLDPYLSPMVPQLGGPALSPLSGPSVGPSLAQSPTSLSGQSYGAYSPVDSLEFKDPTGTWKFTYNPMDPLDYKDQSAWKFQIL
HSF1, sequence (Q00613 whole entry): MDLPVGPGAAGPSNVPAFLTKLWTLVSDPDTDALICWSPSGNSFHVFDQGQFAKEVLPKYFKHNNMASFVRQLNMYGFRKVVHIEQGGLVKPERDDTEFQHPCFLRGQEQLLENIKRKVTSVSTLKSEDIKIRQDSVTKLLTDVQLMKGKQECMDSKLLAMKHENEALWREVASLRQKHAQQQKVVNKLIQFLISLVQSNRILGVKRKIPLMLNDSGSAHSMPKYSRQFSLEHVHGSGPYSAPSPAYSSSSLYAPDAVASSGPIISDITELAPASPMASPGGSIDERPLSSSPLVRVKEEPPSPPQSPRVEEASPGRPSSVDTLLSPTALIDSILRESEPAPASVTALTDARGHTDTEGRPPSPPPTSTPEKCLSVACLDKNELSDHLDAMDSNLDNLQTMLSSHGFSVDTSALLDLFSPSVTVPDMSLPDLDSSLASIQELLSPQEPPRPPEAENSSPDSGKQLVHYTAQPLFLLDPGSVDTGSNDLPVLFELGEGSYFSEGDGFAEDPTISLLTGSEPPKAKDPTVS
ETV5, sequence (P41161 whole entry): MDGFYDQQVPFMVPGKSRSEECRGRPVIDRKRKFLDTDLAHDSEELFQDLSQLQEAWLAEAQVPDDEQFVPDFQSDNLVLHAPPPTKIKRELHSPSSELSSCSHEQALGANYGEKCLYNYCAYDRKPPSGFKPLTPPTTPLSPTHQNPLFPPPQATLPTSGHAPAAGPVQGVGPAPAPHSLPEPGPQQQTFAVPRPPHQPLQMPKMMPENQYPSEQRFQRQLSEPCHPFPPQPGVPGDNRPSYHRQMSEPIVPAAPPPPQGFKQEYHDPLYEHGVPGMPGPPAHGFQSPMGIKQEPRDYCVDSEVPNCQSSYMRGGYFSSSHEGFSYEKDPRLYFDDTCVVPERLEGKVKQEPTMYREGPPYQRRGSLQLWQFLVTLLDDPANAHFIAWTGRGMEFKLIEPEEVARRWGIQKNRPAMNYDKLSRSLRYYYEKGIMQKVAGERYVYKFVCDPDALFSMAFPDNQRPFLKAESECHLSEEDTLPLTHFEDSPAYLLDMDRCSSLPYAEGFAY

Row | Sequence | binding signal (FEV) | binding signal (ETV5) | binding signal (HSF1) | binding signal (ELF4) | binding signal (ELK4) | binding signal (ETV2) | binding signal (ELF3) | binding signal (CRX) | binding signal (ETV1) | binding signal (ERF) | binding signal (ETV3L) | binding signal (ETS2) | binding signal (SPDEF) | binding signal (ETV7) | binding signal (ELF5) | binding signal (ETV3) | binding signal (ETV6)
1 | TAACCA | 1 fold enrichment (6-mer frequency, TF over GST control) | 1.06 fold enrichment (6-mer frequency, TF over GST control) | 1.16 fold enrichment (6-mer frequency, TF over GST control) | 1.16 fold enrichment (6-mer frequency, TF over GST control) | 1.04 fold enrichment (6-mer frequency, TF over GST control) | 1.12 fold enrichment (6-mer frequency, TF over GST control) | 1.1 fold enrichment (6-mer frequency, TF over GST control) | 1.31 fold enrichment (6-mer frequency, TF over GST control) | 1.02 fold enrichment (6-mer frequency, TF over GST control) | 1.1 fold enrichment (6-mer frequency, TF over GST control) | 1.13 fold enrichment (6-mer frequency, TF over GST control) | 1.12 fold enrichment (6-mer frequency, TF over GST control) | 1.05 fold enrichment (6-mer frequency, TF over GST control) | 1.09 fold enrichment (6-mer frequency, TF over GST control) | 1.09 fold enrichment (6-mer frequency, TF over GST control) | 1.13 fold enrichment (6-mer frequency, TF over GST control) | 1.04 fold enrichment (6-mer frequency, TF over GST control)
2 | AAAGCT | 1.1 fold enrichment (6-mer frequency, TF over GST control) | 1.08 fold enrichment (6-mer frequency, TF over GST control) | 1.32 fold enrichment (6-mer frequency, TF over GST control) | 1.06 fold enrichment (6-mer frequency, TF over GST control) | 1.13 fold enrichment (6-mer frequency, TF over GST control) | 1.01 fold enrichment (6-mer frequency, TF over GST control) | 1.2 fold enrichment (6-mer frequency, TF over GST control) | 1.64 fold enrichment (6-mer frequency, TF over GST control) | 1.06 fold enrichment (6-mer frequency, TF over GST control) | 1.02 fold enrichment (6-mer frequency, TF over GST control) | 1.01 fold enrichment (6-mer frequency, TF over GST control) | 1.03 fold enrichment (6-mer frequency, TF over GST control) | – | 1.03 fold enrichment (6-mer frequency, TF over GST control) | 1.01 fold enrichment (6-mer frequency, TF over GST control) | 1.04 fold enrichment (6-mer frequency, TF over GST control) | 1.09 fold enrichment (6-mer frequency, TF over GST control)
